In the OligoGym collection one finds sensor-assay potency score (higher = more potent) data, which are given here for 23 sequences.
Note: reference of the scale not given here.

The first test concerns the target CYB5RL. Nature of the test: pooled miR-30 sensor sort-seq; sequence = guide strand. Conditions: shRNA.
Take TTCTCTTGGTAACTCCAGGGAA: the sensor-assay potency score (higher = more potent) was -0.56.
In the case of TAGAGGTCAAACACACAGGGTG, the sensor-assay potency score (higher = more potent) was -0.0487.
The sequence TCTAAGTCATCTACTATCCCTC registered a sensor-assay potency score (higher = more potent) of 0.024.
On to TTTAATTAGGTCCTGGCCCAGG, for which the sensor-assay potency score (higher = more potent) was -0.401.
The same measure, in the same setting: for TTCCTCAGTGTCGTCGTCCTCT the value was -0.09; for TAGGTGTCCTTAGTGAGCCTGT, 0.0964; for TAGAGCAAACCGGACACGGTAG, -0.685.
On the same count and under the same terms, the result for TTTATAGAAGAAATCTCCGAAA reads -0.391.
The sequence TTTCTCTTGGTAACTCCAGGGA registered a sensor-assay potency score (higher = more potent) of -0.389.
Sequence TAGCACTTAATTAACACTTCAA had a sensor-assay potency score (higher = more potent) of 0.518.
The same measure, in the same setting: for TTAACACTTCAAAGTATCCTTC the value was 0.251.
For TTAATTAACACTTCAAAGTATC, the sensor-assay potency score (higher = more potent) is -1.17.

A further test deals with CYBRD1. Described as above. Conditions: shRNA.
TACTTCATTGTTTAACTCTGAA had a sensor-assay potency score (higher = more potent) of -0.114.
TTAAACTCTAGTGCGCTCCCAT gave a sensor-assay potency score (higher = more potent) of -0.237.
For the sequence TTATTTCAAGAAACCATCCTTT, the sensor-assay potency score (higher = more potent) was 0.251.
In turn, TAGAGCTAGTTTTGAAACGTGA showed a sensor-assay potency score (higher = more potent) of 0.234.
TATCAGTCCAACCCAGCTGTGC: the sensor-assay potency score (higher = more potent) is -0.838.
The sequence TTAACTCTGAATCTGATTTGTC gave a sensor-assay potency score (higher = more potent) of -0.16.
With TTTATATTAATCACATCCTTTC, the sensor-assay potency score (higher = more potent) is -0.692.
For TTTTCCTTGCTGCTACTTCATT, the sensor-assay potency score (higher = more potent) was -1.57.
In the case of TTTAACTCTGAATCTGATTTGT, the sensor-assay potency score (higher = more potent) was -0.198.
Turning to TATATTGTTAACATTGTGGTTC, the sensor-assay potency score (higher = more potent) is 0.299.
Turning to TTCATCAGGAGCTTGCTGCATT, the sensor-assay potency score (higher = more potent) is 0.213.
